Experimental findings from PubChem BioAssay are described below.

For assay [1], the system named is TRPC4 beta (transient receptor potential cation channel C4), mouse. The experiment in a line: activators of mouse TRPC4 channel, confirmation, cell-based, Fluo4 calcium, HEK293 TRPC4beta/mu-opioid, duplicates, 10 µM (AID 2426;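 active = fluorescence ratio normalized to control raised more than 50% in primary screen plus both repeat runs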). The note with it: Fluo4 calcium fluorescence, at 10 µM; stronger effect = higher value.
For assay [2], the system named is transient receptor potential cation channel C4 beta (TRPC4), mouse. The experiment in a line: activators of mouse TRPC4 channel, confirmation, cell-based, second round, Fluo4, HEK293 TRPC4beta/mu-opioid, 1 µM (AID 2461;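 active = primary screen active and over 50% activation in each of two duplicate runs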). The note with it: Fluo4 calcium fluorescence, at 1 µM; stronger effect = higher value.
The subject of assay [3] is TRPC4 (transient receptor potential cation channel C4 beta), mouse. Kind of assay: positive allosteric modulators of mouse TRPC4, confirmation, cell-based, second round, Fluo-4, HEK293 TRPC4beta/mu-opioid, 1 µM (AID 2554). The note with it: DAMGO EC20, Fluo-4 calcium flux, at 1 µM; stronger effect = higher value. For orientation: Calcium flux is commonly read through the fluorescence of an indicator in the cells.

Assay [4] deals with TRPC4 beta (transient receptor potential cation channel C4), mouse. The experiment in a line: positive allosteric modulators of mouse TRPC4, confirmation, cell-based, Fluo-4, HEK293 TRPC4beta/mu-opioid (AID 2555;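 active = primary screen hit whose calcium fluorescence ratio, in both repeats, exceeds the weak agonist control mean by 3 SD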). Particulars: DAMGO EC20, Fluo-4 calcium flux, at 10 µM; stronger effect = higher value.
The target of assay [5] is Short transient receptor potential channel 4 (Mus musculus) (UniProt Q9QUQ5). Kind of assay: inhibitors of mouse TRPC4 channel, confirmation, cell-based, Fluo4, HEK293 TRPC4beta/mu-opioid (AID 2636;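 active = calcium signal cut by more than 3 SD below the full-agonist control yet still positive, in both repeats and the earlier primary screen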). The note with it: DAMGO, Fluo4 calcium flux, at 10 µM; stronger effect = higher value.
Assay [6] shares this target. The experiment in a line: inhibitors of mouse TRPC4 channel, confirmation, cell-based, second round, Fluo4, HEK293 TRPC4beta/mu-opioid, 1 µM (AID 2637;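 active = calcium signal ratio cut to more than 3 SD under the fully stimulated control mean yet still positive, in both repeats and the primary screen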;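 for inhibition: percent of integrated ratio relative to wells lacking test compound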). The note with it: Fluo4 calcium flux, DAMGO, at 1 µM; stronger effect = higher value.
Assay [7] shares this target. The experiment in a line: mouse TRPC4 channel activators, dose response, cell-based, HEK293 TRPC4/mu-opioid, Fluo-4 calcium (AID 434937;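 active = primary screen activator hit with a dose response curve and TRPC4 channel activation at any tested dose; inactive = no activation, no dose response, or not a primary hit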).
Assay [8] shares this target. Kind of assay: TRPC4 positive allosteric modulators, dose response, cell-based, HEK293 TRPC4/mu-opioid, Fluo-4 calcium, EC20 DAMGO (AID 434941;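 active = earlier screen potentiator hit that boosts the TRPC4 ion channel at some dose, with a dose response; inactive = no potentiation, no dose response, or not a prior hit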;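 note: calcium entry triggered by an EC20 dose of DAMGO at the co-expressed mu-opioid receptor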).
Assay [9] deals with Short transient receptor potential channel 6 (Mus musculus) (UniProt Q61143). Kind of assay: inhibition of mouse TRPC6 channel, confirmation, selectivity assay for TRPC4 inhibitor project, cell-based, HEK293, membrane potential dye, duplicate (AID 434948;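 active = active in primary screen and both duplicates, each dropping signal beyond three positive-control SD with fluorescence still positive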). Particulars: HEK293 TRPC6, membrane potential dye fluorescence, at 10 µM, stimulated with maximal-effect acetylcholine; stronger effect = higher value.

Assay [10] shares this target. Kind of assay: activation of mouse TRPC6 channel, confirmation, selectivity assay for TRPC4 activator project, cell-based, HEK293, membrane potential dye, duplicate (AID 434950;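 active = membrane potential signal rise above negative control mean plus 3 SD in both duplicates, also active in the earlier TRPC4 screen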). Particulars: HEK293 TRPC6, membrane potential fluorescence, at 10 µM; stronger effect = higher value.
Assay [11] shares this target. Kind of assay: TRPC6 potentiation by TRPC4 potentiator hits, confirmation, selectivity assay for TRPC4 potentiator project, HEK293 cells, membrane potential dye, duplicate (AID 434952;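 active = compound raising the membrane signal above positive-control mean plus 3 SD in both repeats, and a primary screen hit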). The note with it: HEK293 TRPC6, membrane potential dye fluorescence, at 10 µM, maximal acetylcholine added after compound; stronger effect = higher value.
Assay [12] addresses Short transient receptor potential channel 4 (Mus musculus) (UniProt Q9QUQ5). The experiment in a line: calcium flux activators in TRPC4/5HT1a cells, counter-screen for TRPC4 activator project, cell-based, second counter screen, HEK293 TRPC4/5HT1a, Fluo-4 (AID 434977;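 active = calcium signal rise above buffer-control mean plus 5 SD in both duplicates, and also a hit in the primary screen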). Particulars: Fluo-4 calcium flux, at 10 µM; stronger effect = higher value.
Assay [13] in a line: calcium flux inhibitors in TRPC4/5HT1a cells, confirmation, counter-screen for TRPC4 inhibitor project, cell-based, second counter screen, HEK293 TRPC4/5HT1a, Fluo-4 (AID 434978;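 active = primary screen active whose calcium signal fell more than 3 SD beyond the full-serotonin control mean in both duplicate plates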;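 for outcome: serotonin given first at submaximal then at maximal dose after compound preincubation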). The note with it: Fluo-4 calcium flux, at 10 µM, serotonin added to trigger calcium flux; stronger effect = higher value.
Assay [14] concerns TRPC4 (mouse), co-expressed with 5HT1a in HEK293. Kind of assay: calcium flux potentiators in TRPC4/5HT1a cells, confirmation, counter-screen for TRPC4 potentiator project, cell-based, second counter screen, HEK293 TRPC4/5HT1a, Fluo-4 (AID 434979;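 active = signal rise over 3 SD above mean of control wells given weak agonist, in both repeats and first screen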). The note with it: Fluo-4 calcium flux, at 10 µM, serotonin added at its EC20 dose; stronger effect = higher value.
Assay [15] is described as follows: calcium flux activation in mu-opioid HEK293 cells, confirmation, counter-screen for TRPC4 activator project, cell-based, HEK293 mu-opioid receptor line (AID 449723;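 active = hit in primary screen, with calcium signal over 5 SD above buffer well mean in both duplicates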;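 note: counter screen cells carry the mu-opioid receptor alone and lack TRPC4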). The note with it: Fluo-4 calcium fluorescence, at 10 µM; stronger effect = higher value.
Assay [16] can be described thus: calcium flux enhancement in mu-opioid HEK293 cells, confirmation, counter-screen for TRPC4 allosteric potentiator project, cell-based, HEK293 mu-opioid receptor line (AID 449724;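 active = calcium signal rise more than 3 SD above the low-dose agonist control mean, in both duplicate plates and the primary screen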;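 note: HEK293 cells carrying mu-opioid receptor only with no TRPC4 channel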). Particulars: Fluo-4 calcium flux, at 10 µM, compound added before EC20 DAMGO stimulus; stronger effect = higher value.

SMILES strings stand for the structures. For part of these data: Measured potencies and affinities stand elsewhere. The source made the active and inactive calls.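 Rule for the calls, unless noted: active = primary screen hit whose fluorescence ratio, in both repeats, exceeds the weak agonist control mean by 3 SD; inactive = the rest.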

Chain of Short transient receptor potential channel 4 (Mus musculus) (Q9QUQ5 whole entry, looked up): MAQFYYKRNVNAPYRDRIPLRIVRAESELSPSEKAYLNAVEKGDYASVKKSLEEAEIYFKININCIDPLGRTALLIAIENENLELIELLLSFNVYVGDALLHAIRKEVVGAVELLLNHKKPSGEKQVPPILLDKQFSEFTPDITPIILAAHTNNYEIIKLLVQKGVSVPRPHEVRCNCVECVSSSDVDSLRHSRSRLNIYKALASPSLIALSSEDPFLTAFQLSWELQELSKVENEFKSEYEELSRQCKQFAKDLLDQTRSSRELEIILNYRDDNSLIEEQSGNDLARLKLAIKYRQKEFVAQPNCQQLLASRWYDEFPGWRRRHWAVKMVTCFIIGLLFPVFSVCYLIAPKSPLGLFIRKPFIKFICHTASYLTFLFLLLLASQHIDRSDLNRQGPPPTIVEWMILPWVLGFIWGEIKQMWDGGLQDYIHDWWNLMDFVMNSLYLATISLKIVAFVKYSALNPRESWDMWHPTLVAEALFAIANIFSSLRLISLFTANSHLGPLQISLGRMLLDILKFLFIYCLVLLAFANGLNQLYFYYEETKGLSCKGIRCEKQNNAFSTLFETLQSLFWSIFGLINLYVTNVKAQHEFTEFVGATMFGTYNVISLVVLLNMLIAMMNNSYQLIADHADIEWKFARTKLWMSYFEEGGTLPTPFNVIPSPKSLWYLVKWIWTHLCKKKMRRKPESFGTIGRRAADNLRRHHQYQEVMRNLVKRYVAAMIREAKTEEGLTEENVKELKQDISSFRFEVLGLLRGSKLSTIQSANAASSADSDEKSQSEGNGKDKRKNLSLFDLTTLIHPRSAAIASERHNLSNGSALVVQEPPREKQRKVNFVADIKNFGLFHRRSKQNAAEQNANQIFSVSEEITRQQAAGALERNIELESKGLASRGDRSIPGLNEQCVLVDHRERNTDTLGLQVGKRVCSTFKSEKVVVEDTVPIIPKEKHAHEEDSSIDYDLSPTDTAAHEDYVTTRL
Chain of Short transient receptor potential channel 6 (Mus musculus) (Q61143 whole entry, looked up): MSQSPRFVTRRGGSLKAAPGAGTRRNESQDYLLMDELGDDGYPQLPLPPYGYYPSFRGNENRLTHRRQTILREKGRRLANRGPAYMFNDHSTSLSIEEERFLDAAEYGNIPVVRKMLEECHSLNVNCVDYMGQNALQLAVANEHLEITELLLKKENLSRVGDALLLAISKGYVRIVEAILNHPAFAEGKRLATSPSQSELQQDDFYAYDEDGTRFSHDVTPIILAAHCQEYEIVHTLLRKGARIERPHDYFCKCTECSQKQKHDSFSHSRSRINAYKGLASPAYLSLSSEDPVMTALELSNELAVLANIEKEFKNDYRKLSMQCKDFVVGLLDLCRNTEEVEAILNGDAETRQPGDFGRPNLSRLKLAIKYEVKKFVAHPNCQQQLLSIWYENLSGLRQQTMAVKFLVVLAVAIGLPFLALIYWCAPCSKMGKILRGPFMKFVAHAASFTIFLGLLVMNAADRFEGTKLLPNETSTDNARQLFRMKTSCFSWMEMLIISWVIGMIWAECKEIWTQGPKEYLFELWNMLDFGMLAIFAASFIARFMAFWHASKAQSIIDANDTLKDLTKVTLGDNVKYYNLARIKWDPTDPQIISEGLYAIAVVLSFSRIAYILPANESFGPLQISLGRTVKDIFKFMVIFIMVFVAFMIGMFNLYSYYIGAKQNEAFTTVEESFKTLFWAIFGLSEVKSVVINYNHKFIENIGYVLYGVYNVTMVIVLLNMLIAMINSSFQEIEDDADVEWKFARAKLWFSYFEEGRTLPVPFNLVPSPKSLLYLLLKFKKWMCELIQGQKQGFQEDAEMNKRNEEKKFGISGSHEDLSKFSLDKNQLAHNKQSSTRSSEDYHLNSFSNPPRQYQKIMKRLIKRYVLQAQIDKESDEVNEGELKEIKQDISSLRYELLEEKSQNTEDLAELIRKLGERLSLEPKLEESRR

As to `COc1ccc(Br)cc1CNC(C)c1ccccc1` (stereo not given), the result in assay [1], in assay [2], in assay [3], in assay [4], in assay [6] and in assay [7] was inactive. The outcome in assay [8], in [10], in assay [11], in assay [12], in assay [14] and in assay [15] was inactive. Further, the outcome in assay [16] was inactive. Also, the inhibition (in general, the change of the read-out against control, counted positive when it falls) in assay [5] was 55% (active); in assay [9], 49.5% (active); in [13] it was 23.6% (active).
On to `CCC(O)(c1ccc(OC)cc1)C(CN1CCOCC1)c1ccccc1` (stereo not given), for which the result in assay [1], in assay [2], in [3], in assay [4], in [7] and in assay [8] was inactive. Also, the outcome in [9], in [10], in [11], in assay [12], in assay [14] and in [15] was inactive. Also, the result in [16] was inactive. For the same compound, the inhibition in assay [5] is 92% (active); in assay [6], 52% (active); in assay [13], 14.9% (active).
For `CC(=O)c1ccc2c(c1)N(C)c1ccccc1S2`, the result in [1], in assay [2], in assay [3], in assay [4], in assay [6] and in [7] was inactive. Besides, the outcome in assay [8], in assay [9], in assay [10], in [11], in assay [12] and in [14] was inactive. In addition, the outcome in [15] and in assay [16] was inactive. For the same compound, the values for the inhibition in [5] and in [13] were 84% (active) and 36.8% (active), respectively.
Consider `N=c1n(CCO)c2ccccc2n1Cc1ccc(Cl)cc1`, for which the outcome in assay [1], in assay [2], in [3], in assay [4], in [7] and in [8] was inactive. The compound was classed as inactive in assay [9], in [10], in [11], in [12], in assay [14] and in assay [15]. Further, in assay [16], the outcome was inactive. In addition, the inhibition was 96% (active) in assay [5], 75% (active) in assay [6] and 11.9% (active) in assay [13].
On to `COC(=O)CSc1nnc(-c2sc3cc(OC)ccc3c2Cl)n1C`, for which the result in [1], in [2], in [3], in [4], in assay [7] and in [8] was inactive. The result in [9], in assay [10], in [11], in assay [12], in assay [13] and in assay [14] was inactive. In addition, the outcome in assay [15] and in assay [16] was inactive. Besides, the results for the inhibition in [5] and in assay [6] were 95% (active) and 59% (active), respectively.
On to `CCOc1cc(/C=C2\C(=N)N3N=CSC3=NC2=O)ccc1OS(=O)(=O)c1ccccc1`, for which the outcome in assay [1], in [2], in [3], in assay [4], in [6] and in assay [7] was inactive. Moreover, the outcome in [8], in [9], in assay [10], in assay [11], in [12] and in assay [14] was inactive. In addition, the result in assay [15] and in [16] was inactive. Further, the results for the inhibition in [5] and in assay [13] were 96% (active) and 16.2% (active), respectively.
In the case of `Cc1ccc(O)c(CNc2nc3ccccc3[nH]2)c1`, the result in assay [1], in assay [2], in [3], in assay [4], in assay [7] and in assay [8] was inactive. In addition, the compound was classed as inactive in [9], in [10], in [11], in assay [12], in assay [14] and in assay [15]. Also, in assay [16], the outcome was inactive. For the same compound, the figures for the inhibition in assay [5], in assay [6] and in assay [13] were 96% (active), 76% (active) and 24.5% (active), respectively.
On to `Cc1ccc(Oc2ccccc2/C=N/O)cc1`, for which the result in assay [1], in assay [2], in assay [3], in [4], in assay [6] and in [7] was inactive. For the same compound, the outcome in [8], in assay [9], in [10], in assay [11], in [12] and in assay [14] was inactive. The outcome in [15] and in assay [16] was inactive. In addition, the inhibition in [5] is 89% (active); in assay [13], 10.1% (active).
Take `Cc1ccc(N(CC(=O)NC2CCCC2)C(=O)CNC(=O)c2cccs2)cc1F`: the outcome in assay [1], in assay [2], in assay [3], in assay [4], in assay [6] and in assay [7] was inactive. The result in assay [8], in assay [9], in [10], in [11], in assay [12] and in assay [13] was inactive. Also, the outcome in assay [14], in assay [15] and in [16] was inactive. Moreover, the inhibition in assay [5] is 70% (active).
Regarding `C=CCc1ccccc1OCC(O)CN1CCN(c2ccccc2OC)CC1` (stereo not given), the outcome in [1], in assay [2], in [3], in assay [4], in [6] and in [7] was inactive. For the same compound, the outcome in [8], in assay [9], in assay [10], in assay [11], in assay [12] and in [14] was inactive. The outcome in assay [15] and in [16] was inactive. In addition, the inhibition in assay [5] was 68% (active); in assay [13], 13.1% (active).
As for `CCOC(=O)C(C)Sc1nc2c(c(=O)[nH]c(=O)n2C)n1Cc1ccc(Cl)cc1` (stereo not given), the result in assay [1], in assay [2], in assay [3], in [4], in [7] and in assay [8] was inactive. Besides, the compound was called inactive in [9], in assay [10], in assay [11], in assay [12], in [14] and in assay [15]. Further, the outcome in assay [16] was inactive. The inhibition in assay [5] was 93% (active); in [6], 68% (active); in [13], 19.9% (active).
Take `Cc1ccccc1Cn1c(=N)n(CC(O)c2ccco2)c2ccccc21` (stereo not given): the outcome in [1], in assay [2], in assay [3], in [4], in assay [7] and in assay [8] was inactive. Besides, the outcome in assay [9], in assay [10], in assay [11], in assay [12], in assay [14] and in [15] was inactive. Further, the outcome in assay [16] was inactive. Further, the inhibition was 89% (active) in assay [5], 58% (active) in assay [6] and 33.6% (active) in [13].
In the case of `Cc1ccc(N2CCN(C(=O)c3ccccc3F)CC2)c(C)c1`, the outcome in [1], in assay [2], in assay [3], in assay [4], in [7] and in assay [8] was inactive. Besides, the call in assay [9], in assay [10], in [11], in assay [12], in assay [14] and in assay [15] was inactive. The result in assay [16] was inactive. Further, the values for the inhibition in [5], in [6] and in assay [13] were 84% (active), 41% (active) and 26.6% (active), respectively.
On to `CCOC(=O)c1c(NC(=O)/C=C/C(=O)O)sc(C)c1-c1ccc(C(C)(C)C)cc1`, for which the result in [1], in assay [2], in [3], in assay [4], in [5] and in assay [6] was inactive. Also, the result in assay [7], in assay [8], in assay [9], in assay [10], in assay [11] and in assay [12] was inactive. The result in assay [14], in assay [15] and in [16] was inactive. Also, the inhibition in [13] was -6.26% (active).
In the case of `Cc1cc(N2CCCCC2)nc2ccccc12`, the result in assay [1], in assay [2], in assay [3], in assay [4], in assay [7] and in assay [8] was inactive. The compound was called inactive in [9], in [10], in [11], in assay [12], in assay [14] and in assay [15]. Further, in assay [16], the result was inactive. The inhibition in assay [5] was 83% (active); in assay [6] it was 40% (active); in assay [13], 28.5% (active).
